# NPSR antagonist – blocks cAMP signaling of the human neuropeptide S receptor | Q6W5P4 | CHO-NPSR cells, cAMP TR-FRET, antagonist mode | Potency, µM (highest dose often 38.3 µM), inactives show at the top dose activity change, negative = inhibition, hits mostly inhibitors | 220,000 tested, 1% active | AID 1461; further: potency means the concentration at half of the fitted maximal effect; on the % scale 0 is the no-effect control and ±100 the full control effect; nearly all actives have a fitted effect of over 50% in size
# PKM2 activator – activators of human pyruvate kinase M2; 260,000 tested, 0.34% active; AID 1631; Potency, µM (top dose mostly 57.5 µM), inactives show top-dose activation, actives largely listed as activators; purified PKM2, Kinase-Glo ATP luminescence, activation; response scale: 0% is enzyme alone, no compound; P14618; further: potency means the concentration at half of the fitted maximal effect; on the % scale 0 is the no-effect control and ±100 the full control effect; nearly all actives have a fitted effect of over 55% in size
#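 Purified hPK-M2 (>95% pure) converted ADP (0.1 mM final) to ATP with 0.5 mM PEP in 50 mM imidazole pH7.2, KCl, MgCl2, Tween 20, BSA; 1 h at room temperature. ATP detected by Kinase-Glo luminescence.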
# IL-2 act – activates IL-2 in a cell-based reporter assay. IL-2 activation reporter assay, cell-based qHTS; stimulated with anti-CD3/CD4/CD28 beads; in transgenic mouse T cells. activation, % (series mostly up to about 46 µM). 360,000 tested, 0.065% active. AID 652025; in the data active means activation above about 50%; inconclusive means mostly about 30% to 49%; further: 0% is about no effect
#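 Readout: EGFP and DsRed signals by fluorescent plate cytometry. Unstimulated transgenic mouse T cells received compound 60 min before antibody-bead stimulation, then incubated 18 h at 37 degrees C.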
# ClpP mod – qHTS Assay for Activators of ClpP. purified B. subtilis ClpP, FRET peptide cleavage, 20 min. Potency, µM (titrated, usually from 57.5 µM), without a hit: at the highest dose activity change, negative = active. 340,000 tested, 1.9% active; active means well fitted falling curve with a large enough effect; inconclusive means small, poorly fitted or top-dose-only effect; inactive means no such curve, though single readings can be large or run the other way; further: potency means the concentration at half of the fitted maximal effect; the source files actives as falling curves though it sought activators and does not explain the sign; nearly all actives have a fitted effect of over 65% in size
#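 Purified B. subtilis ClpP, 10 microg/mL final in Tris/HCl pH8 with KCl, BSA, glycerol and Tween-20, cleaved an Abz/nitrotyrosine-quenched decapeptide. Fluorescence (ex 320, em 430) was read at 0 and 20 min at room temperature. Delta was normalized to 5.8 microM ADEP and DMSO/no-enzyme controls.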
# An asterisk follows results filed as active; ? = inconclusive; · = no result shown; ! = a repeat was not active; [ ] = dose if it differs, or a comment. In the library only some 2% were active in any assay of this set; here they are far more common. Unless noted, the call rests on the fitted dose curve; in most records, active means well fitted curve in the direction sought with a large enough effect; inconclusive means small, poorly fitted or top-dose-only effect, or another doubt; inactive means no such curve, though single readings can be large; an effect the other way counts as inactive or inconclusive.
SMILES,NPSR antagonist,PKM2 activator,IL-2 act,ClpP mod
Cc1c(N=Cc2c(O)n(Cc3ccco3)c(=O)[nH]c2=O)c(=O)n(-c2ccccc2)n1C,-2%[46.1 µM],1%,-1,11µM*
O=C1/C(=C/c2ccc(F)cc2)Oc2cc(OC(=O)N3CCOCC3)ccc21,41%,3%,0,18µM*
COc1cc(C(=O)Nc2ccc(Br)cc2C(=O)c2ccccc2)cc(OC)c1OC,-20%[46.1 µM],0%,1,1%
C/C=C(\C)C(=O)OC1C(C)=C2C(C1OC(=O)CCCCC)C(C)(OC(C)=O)CC(OC(=O)CCC)C1(O)C2OC(=O)C1(C)O (stereo not given),4µM*,8%,·,·
O=C(c1ccco1)c1cn(Cc2ccccc2Cl)c2ccccc12,10µM*,-9%,-2,-17%
CC(C)C[C@H]1C(=O)N2CCCC2[C@]2(O)O[C@](NC(=O)[C@@H]3C=C4c5cccc6[nH]c(Br)c(c56)C[C@H]4N(C)C3)(C(C)C)C(=O)N12 (stereo not given in full),13µM*,·,·,·
Cc1cc(N2CCCCC2)nc2ccc(NC(=O)CCC(=O)N3CCN(c4cccc(Cl)c4)CC3)cc12,·,·,·,32µM*
N#Cc1ccccc1Cn1cc(C(=O)C2CC2)c2ccccc21,-24%[46.1 µM],6%,-1,-8%
COC(=O)[C@@H]1[C@@H](C(=O)OC)C2(c3ccccc3-c3ccccc32)N(c2ccc(Cl)cc2)N1C#N,6.3µM*,7%,-2,-1%
Cc1cc(N2CCOCC2)nc2ccc(NC(=O)CCC(=O)N3CCC4(CC3)OCCO4)cc12,-14%[46.1 µM],-1%,0,?
Cc1ccc(N(C)C(=O)Oc2cccc3cccnc23)cc1,-10%[46.1 µM],8%,-1,-3%
O=C(c1cccc(C(F)(F)F)c1)N1C[C@H]2C[C@@H](C1)c1cccc(=O)n1C2,·,-7%,0,-1%
Cc1ccc(-n2c(=O)[nH]c3ccccc3c2=O)cc1[N+](=O)[O-],·,·,0,-5%
CCc1nnc(NC(=O)CSc2ccc(-c3ccco3)nn2)s1,-6%,16µM*,1,·
CN[C@H]1C[C@H]2O[C@@](C)([C@H]1OC)n1c3ccccc3c3c4c(c5c6ccccc6n2c5c31)C(=O)NC4,6.3µM*,-3%,·,·
CC(C)(C)n1cc(C(=O)c2ccccc2)cc1-c1ccccc1,?,3%,-2,1%
COc1ccccc1-n1c(CNCC2CCCO2)nc2ccccc2c1=O (stereo not given),-1%,6%,3,-1%
CNC(=O)Oc1cccc(-c2cn3cc(OC(=O)NC)ccc3n2)c1,-8%,-22%,2,14µM*
C[C@]12CC(=CO)C(=O)C[C@@H]1CC[C@@H]1[C@@H]2CC[C@@]2(C)[C@H]1CC[C@]2(C)O,6.3µM*,2%,·,·
Cc1ccccc1N1C(=O)NC(=O)/C(=C\c2cc(Br)c(N3CCOCC3)o2)C1=O,13µM*,-3%,1,-1%
COC(=O)c1cc2c(s1)=NC=NP=2(N1CCOCC1)N1CCOCC1,8%[46.1 µM],-1%,-1,28µM*!
CCCCOc1ccc(C(=O)NCCc2csc(-c3ccc(OC)cc3)n2)cc1,·,·,·,22µM*
CC(C)c1ccc(N2C(=O)NC(=O)/C(=C/C=C/c3ccco3)C2=O)cc1,6.3µM*,17%,1,-11%
Cc1cc(C)cc(N2C(=O)NC(=O)/C(=C\C=C\c3ccco3)C2=O)c1,10µM*,3%,0,16µM*
CCOc1ccccc1N=C1SCCCN1C,-12%[46.1 µM],-4%,-4,1%
SMILES,NPSR antagonist,PKM2 activator,IL-2 act,ClpP mod
Nc1ccccc1C(=O)OCCOc1ccccc1,-26%[46.1 µM],-13%,0,28µM*
c1ccc(C(c2ccccc2)N2CCN(c3ccc4ccccc4n3)CC2)cc1,-5%[46.1 µM],-2%,0,18µM*
Cc1cccc(N2CCc3c2nc2ccccc2c3N)c1,-2%[46.1 µM],4%,-5,25µM*!
CC(=O)N1N=C(c2cccnc2)CC1c1ccccc1O (stereo not given),-4%,5µM*,2,·
CCOc1cccc(=NC2CCCCC2)c2c(C)n(C)c(C)c12,7.9µM*,-4%,-1,-1%
O=C1NC(=O)C(=Cc2ccc(-c3ccccc3[N+](=O)[O-])o2)C(=O)N1,?,18µM*,-5,·
O=C(O)c1cccc2c1NC(c1cccc([N+](=O)[O-])c1)C1CC(Sc3ccccc3[N+](=O)[O-])C(Cl)C21 (stereo not given),10µM*,1%,1,·
CN1CN(c2ccccc2)C2(CCN(CCCSc3ccccc3NC(=O)/C=C/c3ccccc3)CC2)C1=O,·,·,4,-4%
CN(C)c1ccc(-[n+]2c(-c3ccccc3)cc(-c3ccccc3)cc2-c2ccccc2)cc1,13µM*,3%,0,·
OC1/C(=C/c2ccccc2F)N2CCC1CC2 (stereo not given),10%,-5%,-5,-1%
COC(=O)c1ccc(C(=O)OC)c(NC(=O)Oc2ccccc2)c1,18%,-8%,-1,2.8µM*
CNC(=O)O/N=C(\C)Cc1nnn(-c2cc(C)on2)n1,-14%,-2%,-1,·
CC(=O)c1cccc(NC(=O)c2cccn(Cc3cccc(C)c3)c2=O)c1,·,·,·,-4%
C=CCn1c(O)c(C(C)=NCc2ccc3c(c2)OCO3)c(=O)[nH]c1=O,8%,1%,2,·
CC(=O)N1N=C(c2c(O)n(C)c(=O)n(C)c2=O)CC1c1ccccc1 (stereo not given),-5%[7.67 µM],-4%,1,-1%
C[C@@H]1CN([C@H](C)CO)C(=O)CCCn2nncc2CO[C@@H]1CN(C)C(=O)Oc1cccc2ccccc12,·,·,2,1%
CC(=O)C1C(N2CC2)CC2C3CCC4=CC(=O)CCC4(C)C3CCC21C (stereo not given),·,·,1,14µM*
Cn1c2ccccc2c2c(C(=O)N3CCC4(CC3)OCCO4)cn(C3CCCC3)c(=O)c21,-12%[46.1 µM],1%,-1,?
CCC1(C)Cc2ccccc2-c2c1c(=O)n(Cc1ccccc1)c1nnnn21 (stereo not given),?,2%,0,32µM*
CCC1(CC)C(=O)N(Cc2ccccc2)C(=O)N(Cc2ccccc2)C1=O,?,-5%,1,0%
CO[C@H]1[C@@H](OC)CC(OC2OC(CO)C(O)C(O)C2O)/C(=C\C#N)[C@@H]1O (stereo not given in full),11%,-16%,1,-1%
COc1ccc(OCCn2c(NC(=O)c3ccc(OC)cc3)nc3ccccc32)cc1,·,·,·,33%
CCN(CC)C(=O)c1ccc(NC(=O)CCCSc2ccccc2)cc1,-14%,-1%,-2,·
CC12CN3CC(c4ccccc4)(CN(C1)C31CCCCC1)C2=O,-1%[46.1 µM],11%,1,13µM*
COC[C@H]1OC(=O)c2coc3c2[C@@]1(C)C1=C(C3=O)C2CCC(=O)[C@@]2(C)C[C@H]1OC(C)=O (stereo not given in full),?,·,·,-4%
CCCCCc1nc2c(c(=O)c3ccccc3n2C)c(=O)n1C1CCCCCC1,10µM*,7%,-1,-2%
CCC1(C)CN(S(=O)(=O)OCC(Cl)(Cl)Cl)C(=O)N1 (stereo not given),·,4%,0,0%
CCCCCc1nc2ccccc2c(=O)n1-c1ccc(C)cc1,·,·,·,2%

# Assay outcomes deposited in PubChem BioAssay by National Center for Advancing Translational Sciences (NCATS).
